# This is a sample that favours compounds with a hit; in the whole collection about 2.3% have one here.
# USP1-UAF1 inh: Inhibitors of USP1/UAF1: Primary Screen. Potency, µM (titrated, usually from 57.1 µM), most hits filed as inhibitors. Ubiquitin carboxyl-terminal hydrolase 1 (Homo sapiens), O94782. recombinant USP1/UAF1, Ub-Rhodamine cleavage fluorescence. 0.23% of 390,000 active; further: nearly all actives have a fitted effect of over 60% in size
# Target sequence (O94782 whole entry, looked up): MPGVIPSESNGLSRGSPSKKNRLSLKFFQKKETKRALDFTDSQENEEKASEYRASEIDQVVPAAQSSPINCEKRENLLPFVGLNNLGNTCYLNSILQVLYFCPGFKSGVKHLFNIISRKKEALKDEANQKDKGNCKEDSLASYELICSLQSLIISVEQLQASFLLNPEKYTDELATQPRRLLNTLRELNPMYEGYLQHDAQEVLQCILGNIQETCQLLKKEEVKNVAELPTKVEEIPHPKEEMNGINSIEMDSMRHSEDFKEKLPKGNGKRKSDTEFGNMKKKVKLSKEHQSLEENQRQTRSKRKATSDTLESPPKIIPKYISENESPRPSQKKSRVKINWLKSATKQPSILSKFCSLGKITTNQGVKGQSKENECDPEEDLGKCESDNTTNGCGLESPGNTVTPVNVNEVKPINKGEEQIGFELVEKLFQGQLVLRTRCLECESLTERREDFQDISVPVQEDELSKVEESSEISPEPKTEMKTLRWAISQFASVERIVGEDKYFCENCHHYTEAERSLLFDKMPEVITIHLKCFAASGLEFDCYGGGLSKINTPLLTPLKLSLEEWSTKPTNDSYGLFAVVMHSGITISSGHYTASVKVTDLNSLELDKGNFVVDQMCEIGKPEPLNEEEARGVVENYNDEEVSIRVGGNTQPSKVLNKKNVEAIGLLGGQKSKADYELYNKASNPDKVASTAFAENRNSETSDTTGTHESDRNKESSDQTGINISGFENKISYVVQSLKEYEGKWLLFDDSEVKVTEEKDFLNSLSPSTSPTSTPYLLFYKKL
#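 Step one: compound is pinned into 1nM USP1/UAF1 in HEPES pH 7.8 buffer with TCEP. Step two: 15 min room-temperature incubation. Step three: Ub-Rho (150nM final) starts cleavage, tracked by fluorescence over six one-minute reads.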
# Tau fluor cs: Counterscreen qHTS for Inhibitors of Tau Fibril Formation, Fluorescence Polarization; tau K18 P301L Alexa594 fluorescence, heparin fibrillization; Potency, µM (top dose mostly 57.7 µM); 0.93% of 280,000 active; further: nearly all actives have a fitted effect of over 55% in size
#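 Human tau K18 P301L (15 uM unlabeled, 0.24 uM Alexa 594-labeled) in 100 mM sodium acetate pH 7 with 20 uM heparin, 6 hr at 37 C. ThT 30 uM added, 1 hr ambient; Alexa 594 FP and total fluorescence read at 555/632 nm.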
# Tau fibril ThT: qHTS for Inhibitors of Tau Fibril Formation, Thioflavin T Binding. Microtubule-associated protein tau (Homo sapiens), P10636. recombinant tau K18 P301L, heparin-induced fibrillization, ThT fluorescence. Potency, µM (top dose mostly 57.4 µM), hits mostly inhibitors. 2.1% of 270,000 active; further: nearly all actives have a fitted effect of over 55% in size
#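 Heparin-induced (20 uM) aggregation of recombinant human K18 P301L tau, 15 uM unlabeled with 0.24 uM labeled, pH 7 acetate buffer, 6 hr at 37 C with compound. Fibrils quantified by 30 uM ThT fluorescence after 1 hr ambient incubation.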
# Tau FP inhib: qHTS for Inhibitors of Tau Fibril Formation, Fluorescence Polarization; K18 P301L tau heparin fibrillization, Alexa594 FP, 6 h; Microtubule-associated protein tau (Homo sapiens), P10636; Potency, µM (top dose mostly 57.7 µM), usual class: inhibitors; 0.39% of 280,000 active; further: nearly all actives have a fitted effect of over 55% in size
#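 Heparin (20 uM) drove fibril formation of recombinant tau K18 P301L, 15 uM unlabeled with 0.24 uM Alexa 594 label, for 6 hr at 37 C in 100 mM sodium acetate pH 7. Fluorescence polarization (555/632 nm) read 1 hr after 30 uM ThT.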
# FBPA coupling cs: qHTS Assay for Inhibitors of Fructose-1,6-bisphosphate Aldolase from Giardia Lamblia: Coupling assay counterscreen; coupling enzyme system counterscreen, AmpLite Red fluorescence; activity change, negative = inhibition, % at 58.2 µM, hits read low; 0.67% of 290,000 active; AID 2472, 2010; in the data active means activity change below about -30%
#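 Fluorescence at 525 nm excitation and 598 nm emission measured inhibition of the coupled detection system without aldolase. Compounds (at 57.5 uM final) were preincubated 10 min at room temperature with coupling enzyme reagent before a 20 min substrate/AmpLite Red step.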
# Numbers stand for hits; . = inactive; ? = inconclusive; / = no result given; ! = not active in a repeat; [ ] = dose if it differs, or a comment. Unless noted, the call rests on the fitted dose curve; in most records, active means well fitted curve in the direction sought with a large enough effect; inconclusive means small, poorly fitted or top-dose-only effect, or another doubt; inactive means no such curve, though single readings can be large; an effect the other way counts as inactive or inconclusive.
SMILES,USP1-UAF1 inh,Tau fluor cs,Tau fibril ThT,Tau FP inhib,FBPA coupling cs
C=CCN1C(=O)N/C(=C/c2ccc(C)o2)C1=O,.,.,25µM,?,-39
O=C1COc2ccc(-c3cc(-c4ccccc4)c4c(n3)-c3cc(Cl)ccc3OC4)cc2N1,.,.,.,?,/
O=C(C=Cc1ccc2c(c1)OCO2)c1ccccc1,.,/,/,/,/
CC(=O)OC[C@@]1(O)C[C@]23CCC4c5ccoc5CC[C@@]4(C)C2CCC1C3 (some centres undefined),/,.,.,.,.
Cc1ccccc1Nc1cc2ccccc2c(=O)[nH]1,1µM,.,?,?,-42.7
Cc1cccc(NC(=O)C2CCCN2S(=O)(=O)c2ccc3nc(-c4ccccc4)[nH]c3c2)c1 (centres undefined),.,20µM[quencher],.,?,/
CC1=Nc2cccc3cccc(c23)N1C,.,.,.,.,-32
COc1ccc(NC(=O)N2CCC(CN3CCCC3)CC2)c(OC)c1,.,.,.,.,/
COC(=O)CCC(=O)OC1(C)C(=O)C=C2C=C(C3CC3)N(c3ccc(OC)cc3)C=C2C1=O (centres undefined),/,.[11.6 µM],?,.[11.6 µM],-41
CCOc1cc(/C=N/NC(=O)c2cccc([N+](=O)[O-])c2)ccc1OS(=O)(=O)c1ccccc1,.,14.1µM[quencher],.,.,/
N#Cc1c(-n2ncnc2-c2ccc(Br)cc2)sc2c1CCCCC2,.,.,?,.,/
O=C1C=CC(=O)c2c(O)c(CO)c(CO)c(O)c21,14.1µM,/,/,/,/
Cn1c(NNC(=O)c2ccccc2F)cc(=O)n(C)c1=O,.,.,/,.,-30
C=C(C)COc1ccc(-c2ncncc2-c2ccccc2OC)c(O)c1,.,/,/,/,.
COc1ccc(-c2nc(C(N)=O)c3c(n2)n(-c2ccccc2OC)c(=O)n3C)c(OC)c1,.,.,.,.,/
NS(=O)(=O)c1ccc(NC(=O)COC(=O)c2cn(-c3ccccc3)nc2-c2ccc(F)cc2)cc1,.,?,.,13µM,.
COC(=O)c1cc(N=Nc2sc(N)nc2C)cc(C(=O)OC)c1,.,?,15.8µM,.,.
CN(C)c1ccc(NC(=O)Cn2cc(S(=O)(=O)Cc3ccccc3Cl)c3ccccc32)cc1,.,11.2µM[quencher],?,.,/
O=C1C(Cl)=C(N2CCCCCC2)C(=O)N1c1ccc(Cl)cc1,.,/,/,/,.
CC1=Nc2ccccc2/C1=C/c1sc(=O)n(CC(=O)N2CCCC2)c1O,.,?,.,.,.
CCOc1ccccc1/C=N/NC(=O)c1cccc(Cl)c1,.,.,.,.,.
NC(=O)Cn1c(O)c(N=NC(=O)CNC(=O)/C=C/c2ccccc2)c2ccccc21,.,/,/,/,.
COc1cc(-c2nc3ccc(C)cn3c2Nc2ccc(Cl)cc2)ccc1O,?,8.9µM[quencher],?,?,/
Cc1ccc(Cl)cc1N1CCN(CCCNC(=O)C2COc3ccccc3C2)CC1 (centres undefined),.,.,.,.,/
CCCCN(CC)CCNC(=O)CN1C(=O)COc2ccc(S(=O)(=O)N3CCOCC3)cc21,.,.,.,.,/
SMILES,USP1-UAF1 inh,Tau fluor cs,Tau fibril ThT,Tau FP inhib,FBPA coupling cs
CCS(=O)(=O)N1N=C(c2ccc(C)cc2)CC1c1cc2ccc(OC)cc2nc1Cl (centres undefined),?,?,.,39.8µM,/
CCOc1ccc2nc(Cl)c(C3CC(c4ccco4)=NN3S(=O)(=O)c3ccccc3)cc2c1 (centres undefined),.,.,.,.,.
CCC(=O)N1c2ccc(S(=O)(=O)CCC(=O)NCc3ccc(OC)cc3)cc2CC1C (centres undefined),.,.,.,.,/
COc1cccc(NC(=S)/C(=C(\[O-])c2ccc(OC(F)F)cc2)[n+]2ccccc2)c1,?,.,?,.,.
O=C(Nc1ccc(F)c(Cl)c1)Nc1csc2ccccc12,.,7.94µM[quencher],/,?,.
CCN(CC)/C(Sc1ccccc1)=C(\C(Cl)=C(Cl)Cl)[N+](=O)[O-],.,.,.,.,.
COc1ccc(Sc2ccccc2CN(C)C)cc1OC,.,.,.,.,.
CCCCN(C)CCCNC(=O)Cn1ncc2c3ccccc3n(Cc3cccc(Cl)c3)c2c1=O,?,.,.,.,/
CC1=NC(C)(C)CC2CCC(O)C12 (centres undefined),.,/,/,/,/
Cc1c(C#N)c(O)n(CCO)c(=O)c1N=Nc1ccc(S(N)(=O)=O)cc1,.,.,13µM,.,.
CCOC(=O)c1sc(NC(=O)Nc2ccccc2)cc1C,.,14µM[quencher],?,?,.
CC(=O)OCCNc1cc(N2CCN(C)CC2)c2noc3c2c1C(=O)c1ccccc1-3,?,?,28.2µM,?,.
O=C(CNc1cccc2ccccc12)N/N=C/c1cccc(Oc2ccccc2)c1,.,7.94µM[quencher],?,?,-31.8
Cc1oc(C(=O)Nc2ccc(O)cc2)cc1COc1ccccc1,.,.,?,.,-31.9
CN1OC[C@@H]2CN[C@H](c3cccc(N4CCOCC4)c3)C[C@@H]21,.,/,/,/,/
O=C1/C(=C/c2ccco2)Oc2c1ccc(O)c2CN1CCCCC1,31.6µM,.,?,.,.
Nc1c(C(=O)NC2CC2)c2nc3ccccc3nc2n1-c1ccc2c(c1)OCO2,.,.,?,.,.
CC[C@@H](C)[C@@H](CO[C@@H](Cc1ccccc1)C(=O)N[C@@H](CCS(C)(=O)=O)C(=O)OC(C)C)NC[C@@H](N)CS,/,.,35µM,?,.
CCc1ccc2c(c1)C(=O)C(=O)N2CC(=O)Nc1ccc(NC(=O)c2ccccn2)cc1,.,?,14µM,.,.
Oc1ccc(Br)cc1-c1nc2cnccn2c1NC1CCCC1,?,13µM[quencher],?,?,.
Clc1ccc(/C=N/c2c(-c3ccc(Cl)cc3)nc3n2CCS3)cc1,.,?,?,.,.
CCCc1[nH]nc2c1C(c1ccc(OCCN3CCOCC3)c(OC)c1)C(C#N)=C(N)O2 (centres undefined),.,.,.,.,.
C=CC(C1=CC(=O)C(OC)=CC1=O)c1ccc(O)cc1 (centres undefined),/,?,31.6µM,?,-34.5
COc1ccccc1N(Cc1cc2cccc(C)c2[nH]c1=O)C(=O)c1cccc(Cl)c1,.,.,.,.,/
O=C(N/N=C/c1ccc([N+](=O)[O-])cc1)c1cc2ccccc2o1,.,.,?,.,.
O=C(N/N=C/c1c(O)ccc2ccccc12)c1cccc(C(F)(F)F)c1,?,8.91µM[quencher],?,?,.
Cc1nn2c(NCC(C)C)c3c(nc2c1-c1ccccc1)CCC3,.,.,.,.,.
COc1cc(/C=C/C(=O)c2ccc(O)cc2O)ccc1O,/,/,/,/,.
O=[N+]([O-])c1cc(Cl)cc(/C=N\Nc2ccccn2)c1O,.,17.8µM[quencher],8.91µM,.,.
CCOC(=O)C1(C)Oc2ccccc2C(C(=O)OC)=C1C(=O)OC (centres undefined),.,.,.,.,.

# From PubChem BioAssay
